# Assay outcomes from PubChem BioAssay.
# BAZ2B block: blocks human BAZ2B. AlphaScreen BAZ2B-H3K14Ac peptide displacement. hit rate 4.4% among 360,000. Potency, µM (top dose mostly 114 µM), for inactives: at the highest dose activity change, negative = inhibition, hits mostly inhibitors. Q9UIF8. AID 504333; note: % is set by controls: 0 for no effect and ±100 for the full control effect; nearly all actives have a fitted effect of over 60% in size
#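 AlphaScreen displacement: compounds (up to 110uM) incubated 30 min at room temperature with a preformed 50 nM BAZ2B/50 nM biotinylated H3K14Ac peptide complex in PBS pH 7.4 with Tween-20. Donor and acceptor beads at 10 ug/mL final added, 20 min light-protected before reading.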
# ALOX12 inh: ALOX12 (human) lipoxygenase inhibition. Potency, µM (series often up to 108 µM), for inactives: at the highest dose activity change, negative = inhibition, actives largely listed as inhibitors. hit rate 1.1% among 580,000. purified 12hLO, xylenol orange hydroperoxide absorbance; note: % is set by controls: 0 for no effect and ±100 for the full control effect
#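 Hydroperoxide product was detected by ferrous iron/xylenol orange as the 573 to 405 nm absorbance ratio. Arachidonic acid at 40 uM (final) was turned over for 30 min at room temperature by 150 nM human 12hLO, pH 7.0 Hepes buffer, after 15 min compound preincubation.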
# JMJD2A Tudor: blocks the human JMJD2A Tudor domain; Potency, µM (titrated, usually from 114 µM), for inactives: top-dose activity change, negative = inhibition, most hits filed as inhibitors; O75164; hit rate 4.4% among 390,000; AlphaScreen JMJD2A-Tudor / H3K4me3 peptide binding; note: % is set by controls: 0 for no effect and ±100 for the full control effect; nearly all actives have a fitted effect of over 50% in size
# PLK1 PBD block: blocks phosphopeptide binding to human PLK1 polo-box domain; P53350; Plk1 PBD binding of FITC phosphopeptide, fluorescence polarization; Potency, µM, inactives show max response, negative = inhibition, most hits filed as inhibitors; hit rate 2.8% among 360,000; note: series mostly up to about 57 µM; % is set by controls: 0 for no effect and ±100 for the full control effect; nearly all actives have a fitted effect of over 65% in size
# G9a inh: blocks human histone lysine methyltransferase G9a | Q96KQ7 | hit rate 8.8% among 350,000 | G9a H3K9 monomethylation, AlphaScreen, 2 h | AID 504332 | Potency, µM (series often up to 102 µM), inactives show at the highest dose activity, negative = inhibition, actives largely listed as inhibitors; note: % is set by controls: 0 for no effect and ±100 for the full control effect; nearly all actives have a fitted effect of over 75% in size
# Target sequence (Q96KQ7 913-1193 limits assumed): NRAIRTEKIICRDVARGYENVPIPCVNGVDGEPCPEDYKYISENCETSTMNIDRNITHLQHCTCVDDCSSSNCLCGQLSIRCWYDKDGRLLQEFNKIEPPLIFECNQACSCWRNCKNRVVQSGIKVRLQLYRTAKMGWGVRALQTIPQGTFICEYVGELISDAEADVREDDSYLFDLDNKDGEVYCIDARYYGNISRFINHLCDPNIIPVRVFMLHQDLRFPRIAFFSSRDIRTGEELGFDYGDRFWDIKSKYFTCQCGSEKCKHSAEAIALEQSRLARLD
#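 AlphaScreen read-out: biotin-H3K9 peptide (500 nM) methylation by 20 nM enzyme with 20 uM SAM, 2 h at room temperature after 15 min compound preincubation; anti-monomethyl H3K9 antibody plus donor/acceptor beads, 10 min dark.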
# HP1b binding inh: HP1-beta chromodomain-methylated histone interaction inhibition; P83916; AlphaScreen HP1-beta / biotin-H3K9me3 peptide binding; Potency, µM (highest dose often 114 µM), for the others: at the top dose activity change, negative = inhibition, usual class: inhibitors; hit rate 0.56% among 390,000; AID 540317; note: nearly all actives have a fitted effect of over 70% in size
# Target sequence (P83916 whole entry, looked up): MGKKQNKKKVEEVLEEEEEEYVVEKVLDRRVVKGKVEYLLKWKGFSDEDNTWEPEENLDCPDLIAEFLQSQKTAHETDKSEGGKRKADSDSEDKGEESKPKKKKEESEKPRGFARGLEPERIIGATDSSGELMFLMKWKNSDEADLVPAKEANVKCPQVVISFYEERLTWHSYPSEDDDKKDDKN
#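 AlphaScreen: HP1-beta (50 nM) preformed 30 min with biotin-H3(1-18)K9me3 peptide (50 nM) in PBS pH 7.4, 0.01% Tween-20. Compound added for 30 min at RT, then streptavidin donor/nickel chelate acceptor beads (10 ug/mL) for 30 min.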
# Starred values were filed as active, the others as inactive; u = inconclusive; x = not tested or not shown; ! = not active in a repeat; [ ] = remark or other dose. Hits are enriched below; roughly 9% of the tested compounds scored in any of these assays. Calls come from the whole dose curve; as a rule, active = well fitted curve in the direction sought with a large enough effect; inconclusive = small, poorly fitted or top-dose-only effect, or another doubt; inactive = no such curve, though single readings can be large; an effect the other way counts as inactive or inconclusive. Potency is the fitted concentration of half-maximal effect.
SMILES,BAZ2B block,ALOX12 inh,JMJD2A Tudor,PLK1 PBD block,G9a inh,HP1b binding inh
O=C(NC1CCCN(Cc2ccc(Cl)cc2)C1)C1CCC1 (centres undefined),-16%,18%,-4%,-12%,29%,22%
COc1ccc(NC(=O)c2oc3ccc(S(=O)(=O)N(C)C4CCCCC4)cc3c2C)cc1,6%,0%,-9%,x,-4%[59 µM],23%
CCOc1ncccc1C(=O)OCC(=O)Nc1cc(C)ccc1C,-4%[57.1 µM],0%,-15%,-10%,12%,u
CCN(CC)C(=O)C1CCCN(C/C=C/c2ccccc2)C1 (centres undefined),56µM*,-17%,4.5µM*,1%,10µM*,u
Cc1ccc(S(=O)(=O)N2CCN(C3CC4CCC3C4)CC2)cc1 (centres undefined),32µM*,u,14µM*,-19%,8.9µM*,32µM*
Cc1cc2c(cc1C)[n+](C)cn2CC(O)COCc1ccccc1 (centres undefined),7%,u,u,-4%,5.6µM*,5%
COc1cc(CN2CCN(Cc3ccc(C)cc3)CC2)cc(OC)c1,x,0.5µM*,x,x,x,x
CC(C)(O)[C@@H]1CCC[N+]2(C)CCCC[C@H]12 (some centres undefined),x,-1%,x,x,x,x
Cc1sc(NC(=O)CN(Cc2ccccc2)C(=O)C(C)C)c(C(N)=O)c1C,5%,2%,-8%,-2%,8%[59 µM],26%
O=C(CCN1C(=O)/C(=C/c2ccc3c(c2)OCO3)SC1=S)Nc1ccc(C(=O)O)cc1,35µM*,u,45µM*,-29%,21%[2.33 µM],u
CSc1ccccc1C(=O)NC1CCCCCC1,1%,-5%,-9%,-7%,23%[2.33 µM],14%
FC(F)Oc1ccc(/C=N/c2c(-c3ccc(OC(F)F)cc3)nc3n2CCS3)cc1,u,17%,50µM*,-12%,u,u
CC(=O)NC(Cc1ccccc1)C(=O)OCC(=O)c1ccc(F)cc1 (centres undefined),-1%,-17%,2%,-6%,-11%[59 µM],18%
COc1ccc(/C=C2\C(=O)N(c3c(Cl)cc(Cl)cc3Cl)N=C2NC(=O)c2cccc([N+](=O)[O-])c2)cc1,u,x,u,0.75µM*,3%[59 µM],u
CCc1ccc(-n2nc3cc(C)c(NC(=O)c4cccc5ccccc45)cc3n2)cc1,-17%,-21%,4%,x,u,29%
CCN(CC)c1ccc(NC(=O)Nc2ccccc2C(F)(F)F)cc1,-36%,102%,-24%,-7%,x,6%
CCCCSc1oc(-c2ccco2)nc1S(=O)(=O)c1ccc(F)cc1,x,7.9µM*,x,x,x,x
CCCOc1ccccc1NC(=O)/C=C/C(N)=O,9%,-19%,-5%,-15%,35µM*,15%
O=c1[nH]cc(Cc2ccccc2)c(=O)[nH]1,x,u,x,1%,x,x
COc1ccc(OCC(=O)Nc2ccccc2OC(F)F)cc1,22%,-17%,26%,-1%,24%[12.7 µM],44%
COc1ccccc1N(C)S(=O)(=O)c1ccc(C(=O)Nc2ccc(N3CCOCC3)cc2)cc1,u,-6%,u,6%,40µM*,0%
COCc1nnc(NC(=O)c2ccccc2[N+](=O)[O-])s1,6%,-22%,-9%,u,20µM*,3%
O=C(Cn1c(NCCCCl)nc2ccccc21)c1ccccc1,u,u,-25%,-7%,-23%[0.501 µM],11%
CN1CCN(Cc2oc(CO)cc(=O)c2O)CC1,u,-4%,56µM*,-12%,u,1%
CN(C(=O)CSc1nc2cc([N+](=O)[O-])ccc2n1-c1ccc(F)cc1)C1CCS(=O)(=O)C1 (centres undefined),-29%,1%,79µM*,-15%,20µM*,25%
SMILES,BAZ2B block,ALOX12 inh,JMJD2A Tudor,PLK1 PBD block,G9a inh,HP1b binding inh
COc1ccc(NC(=O)CSc2nc3c(c(=O)[nH]2)CN(Cc2ccccc2)CC3)cc1Cl,-15%,-14%,-18%,x,-28%[59 µM],-1%
COC(=O)c1cccc(-n2c(CCC(=O)O)ccc2-c2cccs2)c1,71µM*!,0%,-11%[11.4 µM],u,u,16%
Cn1cccc1/C=N/N1CCN(Cc2cccc3ccccc23)CC1,22µM*,18µM*,32µM*,-7%,25µM*,u
Cc1cccc(-c2ccc(NC(=O)C3CCN(CC4CC4)CC3)cc2)c1,-5%,-14%,-27%,-5%,x,22%
O=C(O)/C=C/c1cccnc1,-3%,-28%,-3%,1%,16%[59 µM],27%
O=C(NC(=S)Nc1ccc2c(c1)OCO2)c1ccc(Cl)cc1,-4%,-16%,-18%,-4%,u,-7%
Cc1ccc(S(=O)(=O)N2CCN(CC(=O)N/N=C\c3ccccn3)CC2)cc1,1%,0%,-13%,2%,5%,49%
O=C(C(=O)N1CCC(CNS(=O)(=O)c2ccccc2OC(F)(F)F)CC1)c1cc2ccccc2o1,x,-10%,x,x,x,x
CCCCCn1nc(C(=O)Nc2cc(S(=O)(=O)N(C)C)ccc2OC)c2ccccc2c1=O,x,0%,x,x,x,x
Cc1cc(S(=O)(=O)Nc2cccc(Cl)c2)c(C)s1,x,-25%,-1%,-5%,2%,45%
COc1ccc(Nc2sc(C(=O)c3ccc(Cl)cc3)c(N)c2C(=O)Nc2ccccc2OC)cc1,u,u,u,-12%,u,-18%
O=C(Cn1ccc2ccccc2c1=O)NCC(=O)Nc1ccc(F)cc1F,3%,-9%,6%,2%,4%,7%
COc1cccc(C2CC(c3ccccc3OC)n3nc(N)nc3N2)c1 (centres undefined),-7%,352%,-24%,-7%,-8%,7%
CCc1ccc(C(=O)NCCOC)cc1,x,-70%,x,x,x,x
CC1=NN(c2ccccc2)C(=O)/C1=C/c1c(O)n(-c2ccc(F)c(Cl)c2)[nH]c1=O,35µM*,x,50µM*,27µM*,u,u
CC1CCCCN1CCCNC(=O)c1c(O)nc2ccccn2c1=O (centres undefined),-17%,3%,-11%,-13%,u,20%
C=CCn1c(CCn2c3ccccc3c3ccccc32)n[nH]c1=S,10%,-18%,-29%,-10%,u,15%
O=C(NCCCc1ccccc1)c1n[nH]c2c1CN(C(=O)c1ccc(Cl)cc1)CC2,x,-17%,x,x,x,x
CC(=O)Nc1ccc(NC(=O)Cn2c(=O)n(-c3ccc(F)cc3)c(=O)c3oc4ccccc4c32)cc1,-13%,3%,0%,0%,2%,20%
O=C(O)c1nc(NCCc2ccccc2)ncc1Cl,-18%,-16%,u,-9%,35µM*,-9%
O=C(NCCc1ccc(F)cc1)c1ccc(S(=O)(=O)N2CCCC2)cc1,10%,-4%,0%,-8%,-9%[2.33 µM],64%
